Records with an inconclusive call do not appear. Activity calls are given as the source filed them. How the source made its calls: active means hit-call score of the fitted dose curve at least 0.9, where 1 is the maximum; inconclusive means response in the unintended direction; inactive means score below 0.9.

Sequence of rat Thyrotropin Releasing Hormone Receptor (TRH), Trhr (gene 25570) (Q01717 whole entry, looked up): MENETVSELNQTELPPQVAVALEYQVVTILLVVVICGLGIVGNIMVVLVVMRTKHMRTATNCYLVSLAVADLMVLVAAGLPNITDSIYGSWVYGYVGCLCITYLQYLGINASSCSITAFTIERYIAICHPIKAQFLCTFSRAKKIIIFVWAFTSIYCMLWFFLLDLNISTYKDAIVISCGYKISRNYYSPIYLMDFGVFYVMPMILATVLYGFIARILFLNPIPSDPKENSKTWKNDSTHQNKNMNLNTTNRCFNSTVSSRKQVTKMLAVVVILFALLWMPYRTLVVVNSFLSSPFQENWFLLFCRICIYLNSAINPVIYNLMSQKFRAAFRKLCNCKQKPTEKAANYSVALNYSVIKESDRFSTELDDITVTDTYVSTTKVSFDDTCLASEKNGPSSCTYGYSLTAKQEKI

The assay has as its target rat Thyrotropin Releasing Hormone Receptor (TRH), Trhr (gene 25570) (UniProt Q01717). Description: NVS_GPCR_rTRH: NovaScreen (NVS) G Protein-Coupled Receptor Assay for rat Thyrotropin Releasing Hormone Receptor (TRH) (AID 2283329).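 Further: hit means lower bound tracer signal versus DMSO baseline.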 As for the experimental part:
NVS_GPCR_rTRH is a biochemical, single-readout assay that uses extracted gene-proteins from Rat forebrain membranes in a tissue-based cell-free assay. Measurements were taken 4 hours after chemical dosing in a 48-well plate.NVS_GPCR_rTRH is one of one assay component(s) measured or calculated from the NVS_GPCR_rTRH assay. It is designed to make measurements of radioligand binding, a form of binding reporter, as detected with scintillation counting signals by Filter-based radiodetection technology.Data from the assay component NVS_GPCR_rTRH was analyzed into 1 assay endpoint. This assay endpoint, NVS_GPCR_rTRH, was analyzed in the positive analysis fitting direction relative to DMSO as the negative control and baseline of activity. Using a type of binding reporter, loss-of-signal activity can be used to understand changes in the binding as they relate to the gene Trhr. Furthermore, this assay endpoint can be referred to as a primary readout, because the performed assay has only produced 1 assay endpoint. To generalize the intended target to other relatable targets, this assay endpoint is annotated to the gpcr intended target family, where the subfamily is rhodopsin-like receptor.
Binding assays used specific radioligands (tritiated, iodinated) with non-radioactive competitive displacement ligands in agonist or antagonist protocols (as indicated) and various reference compounds and inhibitors to titrate specific binding to receptors and transporters. Most enzyme assays (CYPs, kinases, phosphatases, proteases, HDACs) used recombinant protein and specific substrates (fluorescence mostly, some colorimetric and radioactive) and inhibitors, followed by a biochemical separation of substrate and product. All assays for the biochemical HTS were initially run in duplicate at a single concentration (10 uM for CYP450 assays and 25 uM for all others). […] Each assay was run with positive and negative controls, and concurrent controls on every plate. The follow-up (secondary) screen tested active chemical-pairs in concentration series, as well as a few additional assays not tested in the primary screen, some selected negative inactives, and several cases re-run in the concentration series for confirmatory purposes.
As for `CN(N=O)C(N)=O`, the result was inactive. For `CCOCn1c(-c2ccc(Cl)cc2)c(C#N)c(Br)c1C(F)(F)F`, the compound was called inactive. For `O=C(CCl)Nc1ccccc1`, the compound was called inactive. For the compound `O=c1nc(O)n(Cl)c(=O)n1Cl`, the outcome was inactive. In the case of `COc1ccccc1N`, the compound was called inactive. `CC(O)(CS(=O)(=O)c1ccc(F)cc1)C(=O)Nc1ccc(C#N)c(C(F)(F)F)c1` (configuration not stated): the call was inactive. As to `N#CCC#N`, the call was inactive. In the case of `CC(=Cc1ccccc1)[N+](=O)[O-]`, the compound was classed as inactive. For `O=C(CBr)c1ccc(O)cc1`, the call was inactive. Consider `O=[N+]([O-])c1ccc(Cl)c([N+](=O)[O-])c1`, for which the compound was called inactive. Take `CNC(=O)O/N=C/C(C)(C)S(C)(=O)=O`: the compound was called inactive.

With `O=S1(=O)OC(c2cc(Br)c(O)c(Br)c2)(c2cc(Br)c(O)c(Br)c2)c2ccccc21`, the compound was classed as inactive. Consider `O=c1[nH]c(=O)n(Cl)c(=O)n1Cl`, for which the outcome was inactive. Take `COc1nn(C(=O)NS(=O)(=O)c2ccccc2OC(F)(F)F)c(=O)n1C`: the compound was called inactive.

For `CC(C)N(C(=O)CCl)c1ccccc1`, the compound was called inactive. As to `N#CCCC(Br)(C#N)CBr` (configuration not stated), the call was inactive. As for `CCC[CH2][Sn]([Cl])([Cl])[CH2]CCC`, the call was inactive.

Source of the values: PubChem BioAssay (EPA / NIEHS).
